Test results: PubChem BioAssay
Values joined by “and” are separate entries in the source; they are usually repeats but may differ in a detail not shown here. Equal values may be shown once. For part of these data: Results with a measured potency or affinity are listed apart. Active and inactive are the calls of the source.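 How the source made its calls, unless noted: active means compounds killing one labelled cell type while sparing the other, by normalised counts and ratio limits, not self-fluorescent; inactive means the rest.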

What was measured:
[1] = differential killing of epithelial or mesenchymal cells, primary screen, imaging, PC-3E GFP, TEM4-18 mCherry, co-culture (AID 1345086); details: imaging cell counts, at 1 µM; for red/green cell ratio (normalised): actives lie on both sides, counts scaled to control wells, 1 = unselective;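 on all read-outs here: cells exposed to compound for 72 h before imaging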;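 on red/green cell ratio (normalised): normalised mesenchymal count divided by normalised epithelial count so high means epithelial killing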
[2] = suppressors of polyQ aggregation in yeast, 75Q-TubU reporter (AID 1593); details: Yeast 75Q polyglutamine aggregation reporter
[3] = rescue of polyQ-huntingtin neuronal dysfunction in worms, whole organism, C. elegans mechanosensory neurons, N-terminal huntingtin (AID 1599); details: touch response, stronger effect = higher value
[4] = inhibitors of mitochondrial cytochrome c release, biochemical, purified mitochondria (AID 1603); details: stronger effect = lower value;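 further: mouse liver mitochondria challenged with calcium chloride; signal normalized to the plate average as 100%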
[5] = inhibitors of polyQ protein aggregation (AID 1604); details: polyglutamine-induced protein aggregation inhibition assay; stronger effect = higher value; tested at 2.5 µM
[6] = enhancers of glutamate uptake in motor neurons, MN-1 cell line (AID 1612); details: MN-1 motor neuron cells, stronger effect = higher value;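 further: tested at 1 µM final; 0% = mean of DMSO vehicle wells on each plate; positive means more glutamate uptake than control and negative means less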
[7] = suppressors of polyglutamine aggregation in yeast, 75Q-TubH (AID 1616); details: S. cerevisiae 75Q-TubH polyglutamine aggregation suppression; stronger effect = higher value
[8] = circadian clock period modulators, cell-based, LOPAC library, luminescence reporter (AID 2774; call rule not given here;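 further: values are relative to mean of DMSO wells on each plate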); details: circadian reporter cells, at 7 µM, actives lie on both sides
[9] = Cy5 fluorescence quenching or enhancement artefacts, artefact control for HCV NS3 helicase inhibitor project, biochemical, LOPAC1280 (AID 687037; call rule not given here); details: Cy5-DNA-NS3h complex fluorescence interference counterscreen
[10] = tested on: Aerobactin synthetase IucA (Klebsiella pneumoniae); test: IucA aerobactin synthetase inhibitors, biochemical, Tocris library, absorbance (AID 1345561; call rule not given here;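 further: 100% = enzyme without compound and 0% = no enzyme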); details: purified IucA enzyme assay, absorbance (OD) read-out; stronger effect = lower value;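 tested at 8 µM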
[11] = sensitizers of A549 cells to miR-34 induction, primary screen, imaging, A549 dox-inducible miR-34, nuclei and caspase counts (AID 1347080;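 active means compounds whose cell count with miR-34 switched on is under 0.7 times the count with it off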); details: A549 miR-34 inducible, Hoechst nuclei count, 48 h
[12] = inhibitors of Cryptococcus chitosan production, flow cytometry, Cibacron Brilliant Red staining (AID 1347148; call rule not given here;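 further: compound exposure lasted three days at 37 degrees C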); details: Cryptococcus neoformans chitosan, stronger effect = lower value; at 10 µM unless noted
[13] = measured here: epithelial PC-3E GFP cell survival
[14] = measured here: mesenchymal TEM4-18 mCherry cell survival

CC(=O)O[C@H]1C[C@@H](OC(C)=O)C(C)(C)C2C[C@@H](OC(C)=O)[C@]3(C)C(CC[C@@]4(C)[C@H](c5ccoc5)OC(=O)[C@H]5O[C@]543)[C@]21C (stereo partly specified)
red/green cell ratio (normalised) [1]: 1.1 (inactive)
normalised cell number [1, 13]: 0.93
normalised cell number [1, 14]: 1.02

O=C1CC[C@]23/C=C/C(=O)NCCCCNCCCNC(=O)/C=C/c4ccc(c2c4)O[C@@H]3C1
red/green cell ratio (normalised) [1]: 0.81 (inactive)
normalised cell number [1, 13]: 1.1
normalised cell number [1, 14]: 0.89

CC(C)(C)OC(=O)NCCCC(NC(=O)C(Cc1ccccc1)NC(=O)OC(C)(C)C)C(=O)O (stereo unspecified)
red/green cell ratio (normalised) [1]: 0.88 (inactive)
normalised cell number [1, 13]: 1.24
normalised cell number [1, 14]: 1.1

CC(=O)OCC1O[C@H]2OC(=O)NC2[C@@H](OC(C)=O)C1OC(C)=O (stereo partly specified)
red/green cell ratio (normalised) [1]: 0.82 (inactive)
normalised cell number [1, 13]: 1.33
normalised cell number [1, 14]: 1.08

C/C=C/CC(C)C(O)C1C(=O)NC(CC)C(=O)N(C)CC(=O)N(C)C(CC(C)C)C(=O)NC(C(C)C)C(=O)N(C)C(CC(C)C)C(=O)NC(C)C(=O)NC(C)C(=O)N(C)C(CC(C)C)C(=O)N(C)C(CC(C)C)C(=O)N(C)C(C(C)C)C(=O)N1C (stereo unspecified)
score [2]: 1.51
rescue above control [3]: 1.62
cytochrome c release ratio [4]: 0.93
inhibition of aggregation [5]: 77.8%
glutamate uptake change [6]: -28.6%
aggregation suppression score [7]: 1.73
period change [8]: -0.005 h (inactive)
fluorescence ratio (interference) [9]: 0.9 (inactive)
red/green cell ratio (normalised) [1]: 0.77 (inactive)
normalised cell number [1, 13]: 0.27
normalised cell number [1, 14]: 0.21
remaining activity [10]: 111% (inactive)
fold change ([11]; stronger effect = lower value, cell number ratio, induced over uninduced): 1.04 (inactive) and 1.06 (inactive) and 0.898 (inactive)
fold change ([11]; measured here: relative caspase fold change +Dox/-Dox): 1.1 and 0.674 and 2.07
fold fluorescence [12]: 18.1 [at 41.6 µM] (inactive)

CC(C)[C@@H]1CC[C@@H](C)C[C@H]1OC(=O)c1ccccc1
red/green cell ratio (normalised) [1]: 1.07 (inactive)
normalised cell number [1, 13]: 0.9
normalised cell number [1, 14]: 0.97

CC12CCC3C(CC3(C)C)C3(C1)OC(=O)CC(C(=O)O)C3CC2 (stereo unspecified)
red/green cell ratio (normalised) [1]: 0.86 (inactive)
normalised cell number [1, 13]: 1.03
normalised cell number [1, 14]: 0.88

CC(C)CCCC(C)C1CCC2C3CC(=O)[C@H]4C[C@@H](O)CC[C@]4(C)C3CC[C@]12C (stereo partly specified)
red/green cell ratio (normalised) [1]: 1.01 (inactive)
normalised cell number [1, 13]: 1.04
normalised cell number [1, 14]: 1.05

O=C(O)c1ccc([C@H](O)c2ccccc2)cn1
red/green cell ratio (normalised) [1]: 1.05 (inactive)
normalised cell number [1, 13]: 1.03
normalised cell number [1, 14]: 1.09

O=C1OCC[C@@H]1Oc1ccc(Oc2cnc3ccc(Cl)cc3n2)cc1
red/green cell ratio (normalised) [1]: 0.83 (inactive)
normalised cell number [1, 13]: 1.22
normalised cell number [1, 14]: 1.01

CC1(C)C(=O)C=C[C@@]2(C)C1C=C[C@]1(C)C2CC[C@@]2(C)[C@H](c3ccoc3)OC(=O)[C@H]3O[C@]321 (stereo partly specified)
red/green cell ratio (normalised) [1]: 1.3 (inactive)
normalised cell number [1, 13]: 0.56
normalised cell number [1, 14]: 0.73

CCC(CCC(C)[C@H]1CCC2C3CC=C4C[C@@H](O)CC[C@]4(C)C3CC[C@@]21C)C(C)C (stereo partly specified)
red/green cell ratio (normalised) [1]: 1.04 (inactive)
normalised cell number [1, 13]: 1.04
normalised cell number [1, 14]: 1.08

COC(=O)c1cc(Br)ccc1Cl
red/green cell ratio (normalised) [1]: 1.04 (inactive)
normalised cell number [1, 13]: 1.12
normalised cell number [1, 14]: 1.17

COC(=O)[C@@]12Oc3ccc(-c4ccc5c(c4O)C(O)=C4C(=O)C[C@H](C)[C@H](O)[C@]4(C(=O)OC)O5)c(O)c3C(O)=C1C(=O)C[C@H](C)[C@@H]2O
red/green cell ratio (normalised) [1]: 1.15 (inactive)
normalised cell number [1, 13]: 0.96
normalised cell number [1, 14]: 1.1

CC(=O)N[C@@H]1[C@@H](OC(C)C(=O)O)[C@H](O)[C@@H](CO)O[C@H]1O (stereo partly specified)
red/green cell ratio (normalised) [1]: 0.95 (inactive)
normalised cell number [1, 13]: 1.06
normalised cell number [1, 14]: 1

CC(CC(=O)N1C(=S)SC[C@@H]1c1ccccc1)N1C(=S)SC[C@@H]1c1ccccc1 (stereo partly specified)
red/green cell ratio (normalised) [1]: 0.88 (inactive)
normalised cell number [1, 13]: 1.18
normalised cell number [1, 14]: 1.04

C=C(C)n1cc(C(=O)OC)c(=O)c2cc(F)c(F)c(OC)c21
red/green cell ratio (normalised) [1]: 1.15 (inactive)
normalised cell number [1, 13]: 0.99
normalised cell number [1, 14]: 1.14

O=C(Cc1ccccc1)NCC1O[C@@H](OC2C(NC(=O)Cc3ccccc3)C[C@@H](NC(=O)Cc3ccccc3)[C@H](OC3OC(COS(=O)(=O)O)[C@@H](OS(=O)(=O)O)[C@H](NC(=O)Cc4ccccc4)[C@H]3OS(=O)(=O)O)[C@H]2OS(=O)(=O)O)[C@H](OS(=O)(=O)O)[C@@H](OS(=O)(=O)O)C1OS(=O)(=O)O (stereo partly specified)
red/green cell ratio (normalised) [1]: 1.14 (inactive)
normalised cell number [1, 13]: 0.9
normalised cell number [1, 14]: 1.03
